ATG4B inh – inhibitors of human ATG4B cysteine protease; Q9Y4P1; ATG4B cleavage of LC3-PLA2, NBD-HPC fluorescence, 1 h; inhibition, % at 8.33 µM; 340,000 compounds, 0.51% hits; AID 504462; in the data active = inhibition above about 40%
Target sequence (Q9Y4P1 whole entry, looked up): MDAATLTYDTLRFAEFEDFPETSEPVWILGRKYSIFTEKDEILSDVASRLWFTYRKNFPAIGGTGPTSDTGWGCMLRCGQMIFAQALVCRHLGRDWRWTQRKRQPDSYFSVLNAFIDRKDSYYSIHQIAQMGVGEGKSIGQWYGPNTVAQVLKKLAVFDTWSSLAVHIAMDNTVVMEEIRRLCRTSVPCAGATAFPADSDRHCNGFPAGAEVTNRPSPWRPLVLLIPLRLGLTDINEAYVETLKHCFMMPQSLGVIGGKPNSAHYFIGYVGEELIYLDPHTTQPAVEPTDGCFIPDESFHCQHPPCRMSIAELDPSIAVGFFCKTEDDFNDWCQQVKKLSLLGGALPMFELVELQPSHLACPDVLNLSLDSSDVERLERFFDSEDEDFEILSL
Calb FLC – affects C. albicans growth with fluconazole. AID 1979. 300,000 compounds, 0.57% hits. C. albicans CaCi-2 (fluconazole-resistant clinical isolate) + fluconazole, Alamar Blue growth, 48 h. growth inhibition, % (no concentration beside the values);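 active = growth inhibition above about 58% in most replicates, limit read from the data, passing the limit was not always enough; inconclusive = exactly half the replicates above a set limit; inactive = most replicates below a set limit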;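 note: all wells also contain fluconazole at 8 µg/ml as a sub-toxic cotreatment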
NadD inh – blocks S. aureus nicotinate mononucleotide adenylyltransferase; AID 602399; inhibition, % at 20 µM; 360,000 compounds, 0.78% hits; purified NadD enzyme, colorimetric absorbance read-out; in the data active = inhibition above about 26%
SUMO Mot1 rescue – inhibitors of SUMOylation pathway: yeast Mot1-301 growth rescue; S. cerevisiae Mot1-301 growth rescue, ATP luminescence, 38.5C; percent above DMSO median, 100 means doubled; growth rescue, % at 18.8 µM; 320,000 compounds, 1% hits; AID 2716;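 active = every valid replicate shows activation above 250% relative to neutral control wells; inactive = the rest, any valid replicate at or below 250%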
FAS-TE inh – inhibitors of human fatty acid synthase thioesterase domain | P49327 | recombinant FAS-TE, OMFH fluorogenic substrate, fluorescence endpoint | inhibition, % at 15 µM | 360,000 compounds, 0.67% hits | AID 602261;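 active = compounds whose normalised, plate-corrected inhibition of enzyme fluorescence in the single-dose primary screen is 50% or more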
ATG4B conf – ATG4B (human) inhibition, single-dose confirmed; shares compounds with ATG4B inh; ATG4B protease fluorescent substrate cleavage assay; inhibition, % at 8.33 µM; 320 compounds, 92% hits; in the data active = inhibition above about 39%
PLA2 ctr – inhibits human PLA2, flagging false ATG4B inhibitors; purified PLA2, NBD-C6-HPC fluorescence, 45 min; AID 588402; inhibition, % at 8.33 µM; shares compounds with ATG4B inh; 1,600 compounds, 66% hits; in the data active = inhibition above about 50%
Target sequence (P04054 whole entry, looked up): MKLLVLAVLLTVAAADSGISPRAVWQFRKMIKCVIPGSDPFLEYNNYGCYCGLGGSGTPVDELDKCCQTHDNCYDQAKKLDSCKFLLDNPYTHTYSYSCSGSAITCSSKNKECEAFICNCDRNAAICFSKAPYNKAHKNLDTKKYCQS
A number is an active result; . = inactive; ? = inconclusive; / = not tested or not shown. Shown are actives, neighbours in structure and some others; about 3.1% of the full set was active somewhere.

SMILES	ATG4B inh	Calb FLC	NadD inh	SUMO Mot1 rescue	FAS-TE inh	PLA2 ctr	others
CNC(=O)Nc1cccc(-c2cc(-c3c(Cl)cccc3Cl)no2)c1	59.3	.	.	.	.	64.5
CCOC(=O)N1CCN(C(=O)CNC(=O)c2nn(-c3ccc(OC)cc3OC)c(=O)c3ccccc23)CC1	.	.	.	.	.	/
Cc1c(Cl)c([N+](=O)[O-])nn1CC(=O)N1CCCC1	.	.	.	.	.	/
CC(=O)N1CCN(c2ccccc2NC(=O)COc2cc(C)ccc2C(C)C)CC1	.	.	.	.	.	/
N#CC1(NC(=O)COC(=O)Cn2[nH]c(=O)c3ccccc3c2=O)CCCCC1	.	.	.	.	.	/
Fc1ccc(NC(=S)Nc2ccccc2OC(F)F)cc1Cl	48	.	.	.	.	59
O/N=C/c1cc(Br)ccc1OCc1ccc(F)cc1	.	.	.	.	.	/
COc1ccc(-c2csc(NC(C)c3nc4cc(C(F)(F)F)ccc4n3CCOCCO)n2)cc1 (stereo not given)	.	.	.	.	.	/
Cc1ccc(C(=O)NCc2ccccc2CN2CCCC2)cc1S(=O)(=O)N1CCOCC1	.	/	.	.	.	/
FC(F)(F)c1cc(-c2ccco2)nc(NCc2cccs2)n1	.	.	.	.	.	/
C#CCN(C[C@H]1[C@H](OC(=O)NCc2ccccc2)[C@H](OC(=O)NCc2ccccc2)C[C@@H](C(=O)OC)[C@H]1C(=O)OC)S(=O)(=O)c1ccc(C)cc1	/	/	.	/	.	/
Cc1ccc(C)c(NC(=O)COC(=O)CC2CC3CCC2C3)c1 (stereo not given)	.	/	.	.	.	/
O=C1C(NS(=O)(=O)c2cccs2)=C(N2CCN(c3cccc(Cl)c3)CC2)C(=O)c2ccccc21	45.9	.	30.3	.	.	65.0
O=C1NN(c2ccccc2)C(=O)/C1=C/c1ccc(Sc2cccc3ccccc23)o1	44	.	.	.	.	.	ATG4B conf=51
O=C1NC(c2cccc3ccccc23)Nc2ccc(Cl)cc21 (stereo not given)	43.4	/	.	/	.	58.7
CN(CC(=O)Nc1ccccc1-c1ccccc1)Cc1ccccc1Cl	55.3	.	.	.	.	51.9
CC(C)(C)c1nnc(NS(=O)(=O)c2cc(Cl)ccc2Cl)s1	.	.	.	.	.	/
C#CCOCCOCCOCCNc1nc(N2CCN(C(=O)CCCCCCCCCCNC(=O)[C@H](CCCCN)n3cc(C[C@@H](C)CC)nn3)CC2)nc(N2CCN(C(=O)CCCCCCCCCCNC(=O)[C@H](CCCCN)n3cc(C[C@@H](C)CC)nn3)CC2)n1	79.7	.	47.9	.	.	77.5
CC(C)C[C@H](NC(=O)OC(C)(C)C)C(=O)N/N=C/C1=Cc2ccccc2OC1C (stereo not given in full)	42.4	.	.	.	.	.	ATG4B conf=69.1
O=c1cc(CN2CCCCCC2)nc2sccn12	.	.	.	.	.	/
Cc1cccc(N(C(=O)CCC(=O)Nc2cc(C)on2)C(C(=O)NC2CCCC2)c2cccnc2)c1 (stereo not given)	.	.	.	.	.	/
COc1ccc(NC(=O)CC(C)c2ccccc2)c([N+](=O)[O-])c1 (stereo not given)	42.4	.	.	.	.	.
O=C(Nc1nc(-c2ccccc2)cs1)c1ccccc1NS(=O)(=O)c1ccc(F)cc1	53.6	.	.	.	.	62.4
O=C(Nc1cccc([N+](=O)[O-])c1)c1ccc([N+](=O)[O-])o1	/	/	.	/	.	/
Cc1cccc(NC(=O)c2nc[nH]c2C(=O)N2CCc3ccccc3C2)c1	.	/	.	.	.	/
SMILES	ATG4B inh	Calb FLC	NadD inh	SUMO Mot1 rescue	FAS-TE inh	PLA2 ctr	others
Cc1cccc2cc(CN(Cc3cccs3)Cc3nnnn3Cc3ccccc3)c(=O)[nH]c12	49	.	.	.	.	62
O=C(Nc1nc2ccccc2s1)c1cc(-c2ccco2)nc2ccccc12	.	.	.	.	.	/
O=C(Nc1cc(-c2ccccc2)sc1C(=O)O)c1cccc(F)c1	93	.	.	.	.	91
CCOc1ccc(C2=NNC(c3cccs3)=Nc3ccc(OC)cc32)cc1	58.7	.	.	.	.	72.7
CSc1nsc2nc(=O)c(/C=C3\C=Nc4ccccc43)c(N)n12	.	.	.	.	.	/
Cc1ccc(C)c(-c2nnc(NC(=O)CCS(=O)(=O)c3ccc(F)cc3)o2)c1	.	.	.	.	.	/
Cc1cc(C(=O)N2CCCC(C(=O)c3ccc(Oc4ccccc4)cc3)C2)n[nH]1 (stereo not given)	46.2	.	.	/	.	.	ATG4B conf=61.7
Clc1ccc(-c2csc(N3CCSCC3)n2)cc1	.	.	.	.	.	/
S=c1[nH]nc(-c2cc(-c3ccco3)[nH]n2)n1-c1ccccc1Cl	50	.	.	.	.	.
O=C(c1ccc(-n2c(SCc3cc(F)ccc3F)nc3ccccc3c2=O)cc1)N1CCOCC1	47.0	.	.	.	.	.	ATG4B conf=63.2
O=C1N/C(=N\N=C\c2cccs2)SC1Cc1ccc(Cl)cc1 (stereo not given)	43	.	.	.	.	.
O=C1C(=C(I)I)c2ccccc2-c2ccccc21	60.7	/	.	/	.	.	ATG4B conf=56.7
CC(C(=O)NC1CCCCC1)N1CCN(S(=O)(=O)c2cccs2)CC1 (stereo not given)	.	/	.	.	.	/
CCCCCCNC(=O)CC(c1ccccc1)c1cc(Br)ccc1O (stereo not given)	41.2	.	.	.	.	56.1
N#Cc1c(-c2ccccc2)nc(SCC(=O)N2c3ccccc3Sc3ccccc32)[nH]c1=O	57.4	.	.	.	.	59.1
Cn1c(N)c(C(=O)CSc2nc(C3CC3)n(-c3ccccc3)n2)c(=O)n(C)c1=O	.	/	.	.	.	/
COCCN1C[C@@H](CO)O[C@@H](n2cnc3c(N4CCCC4)ncnc32)C1	/	/	.	/	.	/
COc1ccccc1N(C(=O)Cn1nnc(-c2ccc(C)o2)n1)C(C(=O)NC1CCCC1)c1ccncc1 (stereo not given)	.	.	.	.	.	/
O=C(O)c1ccc(S(=O)(=O)/N=C2\C=C(Nc3ccccc3F)C(=O)c3ccccc32)cc1	76.7	.	.	.	.	75.5
Cc1c(Cl)cccc1NC(=S)NCc1cccs1	57	.	.	.	.	69
O=C(O)c1cccc2c1C(=O)c1ccc(-c3ccc(Cl)c(C(F)(F)F)c3)cc1S2(=O)=O	.	/	.	.	.	/
Cc1cccc(N2CCN(C(=O)C3CCN(c4ncnc5c4nc4n5CCCCC4)CC3)CC2C)c1 (stereo not given)	46.8	.	.	.	.	.	ATG4B conf=62.8
CCN(CCCn1c(SCC#N)nc2ccccc2c1=O)c1ccccc1	44	.	.	.	.	.
CCOc1ccc(-c2cc(NC(=O)c3c(F)cccc3F)c(C(=O)O)s2)cc1	92	.	.	.	.	94
COCCNc1nc(-c2cc(F)ccc2C)c2sc(-c3ccccc3)cc2n1	/	/	.	/	.	/
